A word on the inhibition: it is the relative decrease from the control value, in per cent.

Structures are written as SMILES. In all, about 96,000 compounds went through this assay and about 19,000 (20%) were called active. A selection follows. A number with no mark means an inactive call.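 The calls were made as follows: active = blocking of liver enzyme CYP2C9 beyond about 50% at 5 µM (limit read from the data); inactive = the rest.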

The target of the assay is Cytochrome P450 2C9 (Homo sapiens) (UniProt P11712). In words: blockers of cytochrome P450 2C9 activity – biochemical, luminescence, ADME assay, primary screen (AID 777). The settings on record: CYP2C9 Supersomes, luciferin-H conversion, at 5 µM, stronger effect = higher value.
Cytochrome P450 2C9 (Homo sapiens), sequence (P11712 whole entry, looked up): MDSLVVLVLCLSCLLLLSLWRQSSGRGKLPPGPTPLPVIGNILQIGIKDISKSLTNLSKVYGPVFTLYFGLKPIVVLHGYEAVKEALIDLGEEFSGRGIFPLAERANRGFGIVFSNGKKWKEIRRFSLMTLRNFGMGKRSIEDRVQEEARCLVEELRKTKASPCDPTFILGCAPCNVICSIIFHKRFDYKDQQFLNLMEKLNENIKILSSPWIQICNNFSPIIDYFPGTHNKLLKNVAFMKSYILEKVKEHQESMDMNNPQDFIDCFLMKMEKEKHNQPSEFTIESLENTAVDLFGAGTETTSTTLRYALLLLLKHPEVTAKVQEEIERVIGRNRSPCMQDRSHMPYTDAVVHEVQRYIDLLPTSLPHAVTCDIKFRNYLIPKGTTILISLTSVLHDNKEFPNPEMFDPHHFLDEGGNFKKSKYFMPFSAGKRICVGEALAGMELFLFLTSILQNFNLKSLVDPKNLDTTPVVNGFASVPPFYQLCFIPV
Regarding `Cc1cnc(NC(=O)C2CCCC2)s1`, the inhibition was 10.7%.

On to `O=C(Nc1ccc(N2CCN(C(=O)c3ccccc3)CC2)c(Cl)c1)c1cccnc1`, for which the inhibition is 31.6%. Turning to `CCCC(=O)Nc1nnc(CC(=O)OCC)s1`, the inhibition is -12.8%. With `COc1ccc(CCn2c(-c3ccco3)nc3nc4ccccc4nc32)cc1OC` the figure was 34.7%; with `CCOC(=O)c1[nH]c2ccc(OC)cc2c1NC(=O)N1CCOCC1`, -9.2%; with `Cc1[nH]c2ccccc2c1C(=O)CSCC(=O)O`, -30.3%. For the molecule `CC(C)(C)NC(=O)NC(=O)COC(=O)CCC1CCCCC1`, the inhibition was 11.7%. With `COCc1nc2ccccc2n1Cc1ccccc1Br` the figure was 14.7%; with `CC(C)c1ccc(-c2noc(C3CCCN(S(C)(=O)=O)C3)n2)cc1` (centres undefined), 52.2% (active); with `CSCCC(NS(=O)(=O)c1ccc2c(c1)oc(=O)n2C)C(=O)NC1CCCc2ccccc21` (centres undefined), -0.6%.

Consider `O=C(COc1ccc(Cl)cc1)NCCC1=CCCCC1`, for which the inhibition was 40.4%. As to `CCS(=O)(=O)n1nc(-c2ccccc2)nc1SCc1ccccc1`, the inhibition was 87.9% (active). For `CCCOn1c(-n2nc(C)cc2C)nc2ccccc2c1=O`, the inhibition is 11.3%. `COc1ccc2nc(SCC(=O)Nc3c(C)cc(C)cc3C)[nH]c2c1`: the inhibition is 81.5% (active).

`COc1ccc(C2=NOC3(CC(=O)N(c4ccc(C)cc4)C3=O)C2)cc1` (centres undefined): the inhibition was 12%. Regarding `COc1ccc(C)cc1N(C)C(=O)c1coc(=O)c2ccccc12`, the inhibition is 33.1%. For the molecule `CCCC(=O)Nc1c(O)c2ccccc2[nH]c1=O`, the inhibition is 5.2%. Consider `CSc1nc(O)c(Cc2ccccc2)c(=O)[nH]1`, for which the inhibition was 7.9%.

For the molecule `Cc1nn(-c2ccccc2)c2sc(C(=O)N(Cc3ccco3)C(C)C(=O)NC(C)(C)C)cc12` (centres undefined), the inhibition was 65.2% (active). For `O=C(CN1C(=O)C2C3C=CC(C3)C2C1=O)NCC1COc2ccccc2O1` (centres undefined) the value was -1.1%; for `O=C(Nc1cccnc1)c1noc2c1CCCCC2`, 33.5%; for `O=C(NCc1ccc2c(c1)OCO2)c1cc2c(s1)CS(=O)(=O)C2`, 25%. For `Cc1ccc(-c2nn(-c3ccccc3)cc2CN(Cc2ccccc2)C(=O)CCC(=O)O)o1`, the inhibition was 65.1% (active). For `COc1c(C)cccc1C(=O)Nc1cc(Cl)ccc1N1CCOCC1` the value was 26.5%; for `Cc1ccc(-n2c(Cc3cccs3)nnc2SCC(=O)OC(C)C)cc1`, 67.5% (active); for `COc1ccc(/C(O)=C2\C(=O)C(=O)N(Cc3ccco3)C2c2ccc(OC)cc2OC)cc1` (centres undefined), 21.7%. Regarding `CCCCCCNC(=O)CSc1nccn1Cc1ccccc1`, the inhibition is 77.3% (active). With `CCOC(=O)N1CCN(C(=O)c2cnc3n(c2=O)CCS3)CC1`, the inhibition was -13.7%.

Consider `c1ccc(-c2oc3ncnc(N4CCOCC4)c3c2-c2ccccc2)cc1`, for which the inhibition was 18.1%. With `CCc1c(C)nc2cc(C)[nH]n2c1=O`, the inhibition was 16.4%.

On to `O=C(Nc1nnc(SCc2c(Cl)cccc2Cl)s1)C1CCCO1` (centres undefined), for which the inhibition was -65.7%. With `CCC(C(=O)N1CCOCC1)n1c(C(=O)OC)cc2occc21` (centres undefined), the inhibition is 12.8%. Turning to `COC(=O)c1ccc(NC(=O)CSc2nnc(Cc3cccn3C)n2-c2ccc(F)cc2)cc1`, the inhibition was 19.2%.

In the case of `CC(C)(C)NC(=O)COc1ccc(CNc2ccc3[nH]c(=O)[nH]c3c2)cc1`, the inhibition is 31.4%. Turning to `Cc1ccccc1-c1nnn(CC(=O)c2ccc(S(=O)(=O)N3CCCC3)cc2)n1`, the inhibition was 9%. `Cn1nnnc1SCC(=O)N1CCN(Cc2ccccc2)CC1`: the inhibition was 1.6%. On to `Cc1ccc(/C=N\n2c(-c3ccccc3)n[nH]c2=S)s1`, for which the inhibition is 13.6%. In the case of `CCN(CC)CCCNC(=O)CCc1ccccc1`, the inhibition is 1.4%.

`O=C(Nc1ccc2c(c1)OCO2)C1CC(c2c(F)cccc2Cl)=NO1` (centres undefined): the inhibition was -159%. In the case of `Oc1ccc(-c2onc3ccc(Cl)cc23)cc1`, the inhibition is 90.2% (active). With `COc1cc(OC)c(C(=O)Nc2ccc(N(C)C)cc2)cc1OC` the figure was 33.3%; with `CCOC(=O)c1sc(/N=C/Nc2nc(C)c(C(=O)OCC)s2)nc1C`, 29.2%. Regarding `CCn1c2ccccc2c2cc(NC(=S)N3CCOCC3)ccc21`, the inhibition is -46.3%. `CC(C)OC(=O)C(C#N)c1nc2ccccc2nc1N1CCN(Cc2ccc3c(c2)OCO3)CC1` (centres undefined): the inhibition was 16.9%. Consider `c1ccc2cc3[nH]c(CN4CCCCC4)nc3cc2c1`, for which the inhibition was 41.8%. In the case of `O=C(c1ccc(=O)[nH]c1)N(Cc1ccco1)C1(C(=O)NC2CCCCC2)CCCCC1`, the inhibition is -8.6%. For `COc1ccc(NC(=O)Cn2c(-c3ccc(OC)cc3)cn(-c3ccc(C)cc3)c2=O)cc1`, the inhibition was 10%. As to `Cc1ccc(C(=O)c2c(NC(=O)c3ccccc3)sc(C)c2C)cc1`, the inhibition was 43%. For `COc1cc(Cl)c(C)cc1NC(=O)CSc1nnc(-c2ccco2)n1CC(C)C`, the inhibition was 82.6% (active). `CCCC1NC(=O)NC(C)=C1C(=O)OCC` (centres undefined): the inhibition is 39.8%. As for `Cc1nn(C)cc1C(=O)NNC(=S)Nc1ccc(Cl)cc1`, the inhibition was 18.7%. With `COc1ccc(OC)c(-n2cc3c(=O)n(C)c(=O)n(C)c3c2)c1` the figure was 78.8% (active); with `CCN(CC)CC(=O)Nc1nn(-c2ccccc2)nc1C(N)=O`, -20.1%.

As to `COc1ccc(C2C(C(C)=O)=C(O)C(=O)N2c2nccs2)cc1` (centres undefined), the inhibition is 5%. Regarding `CC(=O)c1cccc(NC(=O)c2ccncc2)c1`, the inhibition was 68.3% (active).

In the case of `CC1CSc2nnc(CCc3ccccc3)n21` (centres undefined), the inhibition is -10.1%.

Consider `CCCCNC(=O)CSc1nccn1Cc1ccccc1`, for which the inhibition was 23%.

Regarding `OCCCN1c2ccccc2Nc2nnc(-c3ccccc3)cc21`, the inhibition was 46.3%.

Take `COc1ccccc1CCNC(=O)c1cnccn1`: the inhibition is -35.8%. In the case of `CC(Oc1ccc(Cl)cc1)C(=O)Nc1ncccn1` (centres undefined), the inhibition is 0.9%.

Consider `N#Cc1ccc(-c2ccc(Cl)cc2)nc1Oc1ccc(F)cc1`, for which the inhibition was 6.8%. Regarding `O=C1C(C=NCC2CCCO2)=C(O)c2ccccc21` (centres undefined), the inhibition was 3.5%.

`O=C(Nc1ccccc1)c1ccccc1NC(=O)C(F)(F)F`: the inhibition was 74.8% (active). In the case of `CCN(CC)S(=O)(=O)c1ccc(N2CCOCC2)c(C(=O)O)c1`, the inhibition was 19.3%.
